Compound activity: PubChem, National Center for Advancing Translational Sciences (NCATS)
Sampled rows, rich in hits. Any-hit rate of the full collection: about 1.8%.
CtBP-E1A inh – qHTS Assay for Inhibitors of the CtBP/E1A Interaction; AID 651724, 2012; 340,000 tested, 0.49% active; AlphaScreen GST-E1A/His-CtBP binding, 1536-well; stronger effect = lower value; CtBP / adenovirus E1A interaction (AlphaScreen); activity change, % (concentration not given with the values)
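AlphaScreen with 125 nM GST-E1A and 125 nM His-CtBP (5X stocks) in Tris pH 8.0, 300 mM NaCl, BSA, Tween 20, TCEP. Compounds preincubated 2 h at 37 deg C, then glutathione donor/nickel acceptor beads added for 1 h at 37 deg C in dark.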
PI4K2A inh – qHTS for small molecular inhibitors of PI4K2A; Phosphatidylinositol 4-kinase type 2-alpha (Homo sapiens), Q9BTU6; purified PI4K2A, ADP-Glo luminescence, 1 h; stronger effect = lower value; activity change, negative = inhibition, % at 76.9 µM; 420,000 tested, 0.13% active; AID 1346378, 2018; in the data active means activity change below about -50%; inconclusive means mostly about -30% to -49%;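 further: -100% = wells without enzyme as full effect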
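ADP-Glo luminescence measured ADP generated by PI4K2A enzyme (4 ug/mL before mixing) with 1.2 mM PI substrate (pre-mix) and 300 microM ATP (pre-mix). Tris pH7.5 buffer with MgCl2, Triton X-100; 1 h reaction at ambient temperature.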
PI5P4Ka inh – qHTS for Inhibitors of phosphatidylinositol 5-phosphate 4-kinase (PI5P4K); PI5P4Kalpha enzyme, ADP-Glo luminescence, 60 min; stronger effect = lower value; 330,000 tested, 1.2% active; max response, %; active means max response of -50% or lower; inconclusive means between -30% and -50%; inactive means -30% or higher; further: value at the top dose of about 77 µM
Target sequence (P48426 whole entry, looked up): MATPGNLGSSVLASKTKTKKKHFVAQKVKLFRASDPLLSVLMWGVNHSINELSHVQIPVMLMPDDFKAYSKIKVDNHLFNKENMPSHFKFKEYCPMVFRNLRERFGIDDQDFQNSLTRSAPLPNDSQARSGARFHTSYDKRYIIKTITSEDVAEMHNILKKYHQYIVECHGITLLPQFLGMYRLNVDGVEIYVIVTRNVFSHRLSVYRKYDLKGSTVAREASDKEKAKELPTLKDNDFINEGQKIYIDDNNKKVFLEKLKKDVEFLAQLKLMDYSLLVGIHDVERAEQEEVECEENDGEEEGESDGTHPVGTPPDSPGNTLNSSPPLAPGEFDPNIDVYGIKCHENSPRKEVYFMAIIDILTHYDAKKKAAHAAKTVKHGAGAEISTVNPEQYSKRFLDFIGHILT
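Human PI5P4Kalpha with substrate in 0.038 M HEPES pH 7.4, 0.28 mM EGTA, 0.1% CHAPS, 5% DMSO; reaction started with 5 microM ATP (final), 60 min at room temperature. ADP formed read by ADP-Glo luminescence.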
Akt phos inh – HTS Assay for Inhibitors of Akt Phophorylation: Primary Screen | Neuro2A IGF-stimulated pAkt S473 HTRF, 20 min; stronger effect = lower value | activity change, % for hits at 50 µM | 360,000 tested, 0.32% active | AID 651550, 2012; in the data active means activity change below about -80%; inconclusive means mostly about -51% to -80%
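Single-point screen (50 µM final compound) in Neuro2A cells stimulated 20 min with 6 nM IGF at 37 deg C. After lysis, Ser473-phosphorylated Akt read by HTRF (ex 330 nm, em 615/665 nm) as the 665/615 ratio.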
Six1-Eya2 blk – qHTS Assay for Inhibitors of the Six1/Eya2 Interaction; activity change, % (test concentration not listed); AlphaScreen GST-Six1/His-Eya2 binding, biochemical; stronger effect = lower value; AID 651725, 2012; 360,000 tested, 0.56% active; Homeobox protein SIX1 (Homo sapiens) + Protein phosphatase EYA2 (Homo sapiens), …
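AlphaScreen with GST-Six1 and His-Eya2 (5X mix: 250 nM and 500 nM), glutathione donor and nickel acceptor beads; buffer 50 mM Tris pH 8.0, 300 mM NaCl, 1 mM TCEP; 1 h at 37 C in the dark.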
ADP-Glo counter – qHTS for Inhibitors of PI5P4K: ADP-Glo counter assay. 1,100 tested, under 10 active. Potency, µM (titrated, usually from 76.9 µM), for inactives: at the top dose activity change, negative = inhibition, usual class: inhibitors. shares compounds with PI5P4Ka inh. ADP-Glo detection counter-screen, luciferase luminescence, no enzyme. AID 743285, 2014; active means well fitted curve in the direction sought with a large enough effect; inconclusive means small, poorly fitted or top-dose-only effect, or another doubt; inactive means no such curve, though single readings can be large or run the other way
An asterisk follows results filed as active. Unless noted, no stated cut-off is given here; in the data, active means activity change below about -65%; inconclusive means mostly about -30% to -63%; inactive means weaker than that. Unless noted, on the % scale 0 is the no-effect control and ±100 the full control effect.

Screening Cc1cnc(C(=O)OCc2nc3ccsc3c(=O)[nH]2)cn1 returned CtBP-E1A inh -29.4, PI4K2A inh -7.0, PI5P4Ka inh -65.0*, Akt phos inh inactive, Six1-Eya2 blk -16.8 and ADP-Glo counter -11.2%.
`COc1cccc(C(=O)N2CCN(Cc3cn[nH]c3-c3ccc(F)cc3F)CC2)c1` gave CtBP-E1A inh 1.5, PI4K2A inh 3.0, PI5P4Ka inh -10.2, Akt phos inh inactive and Six1-Eya2 blk -0.7.
Screening CC(=O)N1CCc2c1cccc2S(=O)(=O)NC(CC(C)C)C(=O)Nc1ccc(Cl)c(Cl)c1 (stereo unspecified) returned PI4K2A inh -3.5.
For CC(C)OC(=O)CSc1nnc2c3ccccc3n(C)c2n1 the results were CtBP-E1A inh 2.0, PI4K2A inh 4.3, PI5P4Ka inh 0.7, Akt phos inh inactive and Six1-Eya2 blk 4.7.
Screening Cc1ccc(CN(Cc2ccccn2)C(=O)Nc2ccc(C)c(C)c2)cc1 returned CtBP-E1A inh 1.8, PI4K2A inh 1.1, PI5P4Ka inh 8.0, Akt phos inh inactive and Six1-Eya2 blk -4.7.
COc1ccc(N2CCN(C(=O)c3[nH]c(C(F)(F)F)nc3-c3ccccc3)CC2)cc1 was read as CtBP-E1A inh -8.1, PI4K2A inh -4.0, PI5P4Ka inh -3.7, Akt phos inh inactive, Six1-Eya2 blk -18.8 and ADP-Glo counter 1.6%.
For COCCSc1nnc(NC(=O)Cc2ccc(OC)cc2)s1 the results were PI4K2A inh -1.3, PI5P4Ka inh -7.6, Akt phos inh inactive and Six1-Eya2 blk 7.0.
Screening NC(=O)C1CCN(c2cc(Cl)nc(N)n2)CC1 returned CtBP-E1A inh -14.9, PI4K2A inh -8.6, PI5P4Ka inh -52.7*, Akt phos inh inactive, Six1-Eya2 blk -2.8 and ADP-Glo counter 3.1%.
COc1ccc2ccccc2c1C1CC(=O)N2CN(C3CCCCC3)CSC2=C1C#N (stereo unspecified) was read as CtBP-E1A inh -14.6, PI4K2A inh -5.4, PI5P4Ka inh -56.1*, Akt phos inh inactive, Six1-Eya2 blk -6.5 and ADP-Glo counter -4.6%.
Screening O=Cc1cc(N=Nc2ccc(S(=O)(=O)O)cc2)ccc1O returned CtBP-E1A inh -2.1, PI4K2A inh -12.3, PI5P4Ka inh -76.2*, Akt phos inh inactive and Six1-Eya2 blk -28.3.
CCOc1ccc(NC(=O)c2cc(=O)[nH]c3ccccc23)cc1 was read as CtBP-E1A inh 1.2, PI4K2A inh -2.5, PI5P4Ka inh -51.4*, Akt phos inh inactive, Six1-Eya2 blk -5.1 and ADP-Glo counter -5.7%.
For Cc1cc(NS(=O)(=O)c2ccc(NC(=O)CSc3nc4sc(C)c(C)c4c(=O)[nH]3)cc2)no1 the results were PI4K2A inh -6.5, PI5P4Ka inh -22.6, Akt phos inh inactive and Six1-Eya2 blk inconclusive.
For Cc1ccc(-c2cc(C(=O)NCc3ccco3)c3ccccc3n2)o1 the results were CtBP-E1A inh -9.0, PI4K2A inh -19.5, PI5P4Ka inh -88.1*, Akt phos inh inactive, Six1-Eya2 blk -29.1 and ADP-Glo counter -0.9%.
`O=C1COc2ccc(S(=O)(=O)NCCc3ccccc3)cc2N1` gave CtBP-E1A inh 7.1, PI4K2A inh 0.9, PI5P4Ka inh -50.8*, Akt phos inh inactive, Six1-Eya2 blk 4.5 and ADP-Glo counter 1.7%.
COc1ccc(-c2nc(=S)[nH][nH]2)cc1OC was read as PI4K2A inh 1.4, PI5P4Ka inh inconclusive, Akt phos inh inactive and Six1-Eya2 blk 0.1.
For CCN(CC)C1CCN(C(=O)CCc2nnc(CCc3ccccc3)o2)C1 (stereo unspecified) the results were CtBP-E1A inh -4.6, PI4K2A inh 2.5, PI5P4Ka inh -4.0, Akt phos inh inactive and Six1-Eya2 blk 5.3.
CCOc1ccccc1-n1c(SCC(=O)Nc2ccccc2C(=O)O)nc2ccccc2c1=O was read as CtBP-E1A inh -12.1, PI4K2A inh 2.0, PI5P4Ka inh -57.5*, Akt phos inh inactive, Six1-Eya2 blk -19.4 and ADP-Glo counter -5.6%.
For Cc1ccc(S(=O)(=O)N2CC3(O)CN(C(=O)OC(C)C)N(C(=O)OC(C)C)CC3(OC(=O)NC3CCCC3)C2)cc1 (stereo unspecified) the results were CtBP-E1A inh 4.6, PI4K2A inh -2.0, PI5P4Ka inh 6.6, Akt phos inh inactive and Six1-Eya2 blk 7.8.
Cc1cc(C(=O)CN2C(=O)C(=O)N(Cc3ccccc3)C2=O)c(C)n1Cc1ccccc1 was read as CtBP-E1A inh 5.1, PI4K2A inh 1.6, PI5P4Ka inh -6.3, Akt phos inh inactive and Six1-Eya2 blk -14.1.
For Cc1csc(NC(=O)CSc2nc3[nH]ncc3c(=O)[nH]2)n1 the results were PI4K2A inh -4.0, Akt phos inh inactive, Six1-Eya2 blk -0.9 and ADP-Glo counter 2.1%.
For COCc1ccc2oc(C(=O)O)cc2c1 the results were CtBP-E1A inh 3.0, PI4K2A inh -0.7, PI5P4Ka inh -67.6*, Akt phos inh inactive, Six1-Eya2 blk 5.4 and ADP-Glo counter -0.5%.
For Clc1cccc(Cl)c1CNc1ccc(N2CCCC2)cc1 the results were CtBP-E1A inh -21.8, PI4K2A inh -4.9, PI5P4Ka inh -50.9*, Akt phos inh inactive, Six1-Eya2 blk inconclusive and ADP-Glo counter -13.5%.
Cc1c(CC(=O)O)c(=O)oc2c(C)c3occ(-c4ccc(Br)cc4)c3cc12 was read as CtBP-E1A inh inconclusive, PI4K2A inh 4.5, PI5P4Ka inh -50.7*, Akt phos inh inactive, Six1-Eya2 blk inconclusive and ADP-Glo counter -7.3%.
